Experimental data as given in the supplement of paper PMC11732987, “Enantioselective OTUD7B fragment discovery through chemoproteomics screening and high-throughput optimisation” (Communications Chemistry, 2025).

How the values were obtained:
Experiment in all cases: log2 ratio of Biotin-Ahx-Ub-VS probe labelling (fragment/DMSO); higher = less target engagement (more negative = stronger competition), active = hit call of the paper (q ≤ 0.05, log2 ratio ≤ -1)
Details in all cases: compound concentration: 200 uM; treatment time: 3 h
[1] = target: USP9X (UniProt Q93008)
Procedure, shortened: (§1)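 HEK293T lysate in Tris/CHAPS/IGEPAL buffer with protease inhibitors (495 µg per sample) was given fragment at 200 µM or vehicle for 3 h, in triplicate. It then received Biotin-Ahx-Ub-VS at 0.5 µM final for 1 h. Labelled DUBs were NeutrAvidin-enriched, digested with LysC and trypsin, and run by diaPASEF LC-MS/MS. Values are average log2 fragment/vehicle ratios by unpaired t-test on global-median-normalised Spectronaut quantities of proteins with ≥2 unique peptides.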

[2] = target: UniProt O00487
Chain of UniProt O00487 (O00487 whole entry): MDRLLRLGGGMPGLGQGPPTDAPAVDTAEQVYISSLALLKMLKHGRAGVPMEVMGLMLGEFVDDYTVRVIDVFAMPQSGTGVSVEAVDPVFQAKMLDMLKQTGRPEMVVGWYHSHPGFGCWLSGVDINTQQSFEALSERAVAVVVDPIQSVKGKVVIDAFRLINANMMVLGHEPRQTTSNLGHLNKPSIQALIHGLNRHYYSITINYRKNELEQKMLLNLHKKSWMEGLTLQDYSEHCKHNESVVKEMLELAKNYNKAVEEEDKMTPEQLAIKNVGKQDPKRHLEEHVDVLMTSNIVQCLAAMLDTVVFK
Procedure, shortened: as §1

[3] = target: UniProt O00507
Chain of UniProt O00507 (O00507 whole entry): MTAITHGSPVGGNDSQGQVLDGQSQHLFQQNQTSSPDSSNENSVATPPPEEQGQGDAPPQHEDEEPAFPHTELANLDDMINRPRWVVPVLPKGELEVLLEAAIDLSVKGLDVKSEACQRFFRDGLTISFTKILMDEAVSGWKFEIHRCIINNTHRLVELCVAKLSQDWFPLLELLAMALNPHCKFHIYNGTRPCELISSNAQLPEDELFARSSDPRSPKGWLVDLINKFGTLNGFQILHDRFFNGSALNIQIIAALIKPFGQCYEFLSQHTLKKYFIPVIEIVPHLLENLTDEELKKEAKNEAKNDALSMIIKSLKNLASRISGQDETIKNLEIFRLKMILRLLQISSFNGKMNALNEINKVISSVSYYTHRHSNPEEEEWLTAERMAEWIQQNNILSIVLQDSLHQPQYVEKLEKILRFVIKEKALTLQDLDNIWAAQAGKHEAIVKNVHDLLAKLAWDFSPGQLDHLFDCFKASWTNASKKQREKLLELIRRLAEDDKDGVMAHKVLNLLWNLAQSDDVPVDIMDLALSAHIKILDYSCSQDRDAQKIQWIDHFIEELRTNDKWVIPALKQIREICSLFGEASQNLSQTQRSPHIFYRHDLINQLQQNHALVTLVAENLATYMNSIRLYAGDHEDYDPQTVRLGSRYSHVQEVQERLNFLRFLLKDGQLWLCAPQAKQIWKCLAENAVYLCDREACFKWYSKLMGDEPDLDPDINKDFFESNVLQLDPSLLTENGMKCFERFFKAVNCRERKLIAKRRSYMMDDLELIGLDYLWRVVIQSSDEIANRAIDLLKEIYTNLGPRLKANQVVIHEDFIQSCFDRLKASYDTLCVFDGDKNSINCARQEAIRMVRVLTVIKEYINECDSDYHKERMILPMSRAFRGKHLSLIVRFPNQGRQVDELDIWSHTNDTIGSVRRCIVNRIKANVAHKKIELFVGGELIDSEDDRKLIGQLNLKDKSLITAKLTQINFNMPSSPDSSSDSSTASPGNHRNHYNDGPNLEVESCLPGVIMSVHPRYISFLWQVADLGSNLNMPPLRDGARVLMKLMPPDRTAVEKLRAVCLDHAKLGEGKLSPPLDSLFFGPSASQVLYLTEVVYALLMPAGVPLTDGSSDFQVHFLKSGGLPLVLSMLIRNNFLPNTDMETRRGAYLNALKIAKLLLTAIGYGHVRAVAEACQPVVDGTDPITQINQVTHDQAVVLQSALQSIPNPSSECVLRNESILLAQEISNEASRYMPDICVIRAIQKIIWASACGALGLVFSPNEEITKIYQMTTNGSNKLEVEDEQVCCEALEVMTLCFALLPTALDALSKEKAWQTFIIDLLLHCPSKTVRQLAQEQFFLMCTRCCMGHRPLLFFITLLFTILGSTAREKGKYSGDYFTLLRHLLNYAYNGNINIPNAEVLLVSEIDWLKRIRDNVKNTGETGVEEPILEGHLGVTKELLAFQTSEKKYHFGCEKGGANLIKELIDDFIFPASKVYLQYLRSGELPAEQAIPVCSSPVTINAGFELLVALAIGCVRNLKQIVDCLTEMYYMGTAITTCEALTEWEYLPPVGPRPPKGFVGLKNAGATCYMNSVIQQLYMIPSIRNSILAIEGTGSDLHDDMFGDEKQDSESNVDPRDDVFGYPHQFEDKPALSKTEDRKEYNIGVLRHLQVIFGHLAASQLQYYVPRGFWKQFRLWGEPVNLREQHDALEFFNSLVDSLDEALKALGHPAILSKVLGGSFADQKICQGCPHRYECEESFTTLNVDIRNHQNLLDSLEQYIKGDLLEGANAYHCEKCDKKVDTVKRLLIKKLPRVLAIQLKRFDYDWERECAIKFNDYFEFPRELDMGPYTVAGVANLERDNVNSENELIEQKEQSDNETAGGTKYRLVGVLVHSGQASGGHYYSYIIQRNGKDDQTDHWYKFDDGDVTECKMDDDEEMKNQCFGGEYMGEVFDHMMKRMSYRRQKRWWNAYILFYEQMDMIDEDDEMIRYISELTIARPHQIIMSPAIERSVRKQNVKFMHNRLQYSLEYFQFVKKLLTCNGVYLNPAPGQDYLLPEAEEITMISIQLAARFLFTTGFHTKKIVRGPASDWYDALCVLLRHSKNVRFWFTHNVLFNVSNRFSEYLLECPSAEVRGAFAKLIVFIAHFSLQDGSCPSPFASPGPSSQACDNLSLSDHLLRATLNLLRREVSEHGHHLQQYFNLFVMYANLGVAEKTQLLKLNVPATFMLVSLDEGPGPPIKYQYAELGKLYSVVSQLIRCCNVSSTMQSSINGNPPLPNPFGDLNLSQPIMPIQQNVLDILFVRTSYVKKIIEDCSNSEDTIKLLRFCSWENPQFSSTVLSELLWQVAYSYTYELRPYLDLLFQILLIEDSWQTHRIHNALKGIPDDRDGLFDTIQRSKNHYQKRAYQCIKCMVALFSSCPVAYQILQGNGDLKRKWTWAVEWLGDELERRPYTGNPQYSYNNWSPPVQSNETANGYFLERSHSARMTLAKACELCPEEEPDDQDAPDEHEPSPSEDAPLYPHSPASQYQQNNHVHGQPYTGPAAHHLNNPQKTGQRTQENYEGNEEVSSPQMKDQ
Procedure, shortened: as §1

[4] = target: UniProt P51784
Chain of UniProt P51784 (P51784 whole entry): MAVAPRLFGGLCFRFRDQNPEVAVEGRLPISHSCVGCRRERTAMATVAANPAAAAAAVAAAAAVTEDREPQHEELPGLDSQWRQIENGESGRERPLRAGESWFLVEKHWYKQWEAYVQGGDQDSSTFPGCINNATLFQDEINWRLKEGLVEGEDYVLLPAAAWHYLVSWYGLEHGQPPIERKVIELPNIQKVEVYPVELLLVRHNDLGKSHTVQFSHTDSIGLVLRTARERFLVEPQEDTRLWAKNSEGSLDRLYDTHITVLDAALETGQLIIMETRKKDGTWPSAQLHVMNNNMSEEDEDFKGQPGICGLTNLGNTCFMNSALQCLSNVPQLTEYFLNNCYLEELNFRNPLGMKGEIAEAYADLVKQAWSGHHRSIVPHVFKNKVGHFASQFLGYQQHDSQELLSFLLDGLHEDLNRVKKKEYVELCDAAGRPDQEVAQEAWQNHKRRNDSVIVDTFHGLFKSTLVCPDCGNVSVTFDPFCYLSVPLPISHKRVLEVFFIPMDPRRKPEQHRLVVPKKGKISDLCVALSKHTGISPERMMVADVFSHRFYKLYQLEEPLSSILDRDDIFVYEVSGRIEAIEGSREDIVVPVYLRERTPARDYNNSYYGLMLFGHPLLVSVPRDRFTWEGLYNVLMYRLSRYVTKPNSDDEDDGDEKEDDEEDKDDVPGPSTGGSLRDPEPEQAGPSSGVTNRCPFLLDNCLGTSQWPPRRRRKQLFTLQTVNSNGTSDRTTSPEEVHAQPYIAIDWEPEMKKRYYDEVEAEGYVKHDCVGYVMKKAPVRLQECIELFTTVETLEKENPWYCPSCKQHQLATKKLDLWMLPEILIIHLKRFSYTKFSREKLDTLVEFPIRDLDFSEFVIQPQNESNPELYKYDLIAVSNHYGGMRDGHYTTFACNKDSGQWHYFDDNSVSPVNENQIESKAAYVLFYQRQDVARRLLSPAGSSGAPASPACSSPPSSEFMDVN
Procedure, shortened: as §1

[5] = target: T1, UniProt Q5T2D3
T1 sequence (whole entry): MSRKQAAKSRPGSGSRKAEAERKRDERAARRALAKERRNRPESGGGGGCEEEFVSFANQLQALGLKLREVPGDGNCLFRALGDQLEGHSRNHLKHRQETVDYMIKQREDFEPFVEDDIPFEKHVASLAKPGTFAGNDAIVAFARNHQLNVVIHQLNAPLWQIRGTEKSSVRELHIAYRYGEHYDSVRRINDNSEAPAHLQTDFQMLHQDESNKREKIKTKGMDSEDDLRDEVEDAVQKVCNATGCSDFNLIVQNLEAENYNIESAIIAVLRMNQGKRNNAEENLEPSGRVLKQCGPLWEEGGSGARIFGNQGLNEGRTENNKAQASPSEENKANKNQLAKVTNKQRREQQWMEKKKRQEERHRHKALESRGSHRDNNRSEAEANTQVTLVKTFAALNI
Procedure, shortened: as §1

[6] = target: T2, UniProt Q8TE49
T2 sequence (whole entry): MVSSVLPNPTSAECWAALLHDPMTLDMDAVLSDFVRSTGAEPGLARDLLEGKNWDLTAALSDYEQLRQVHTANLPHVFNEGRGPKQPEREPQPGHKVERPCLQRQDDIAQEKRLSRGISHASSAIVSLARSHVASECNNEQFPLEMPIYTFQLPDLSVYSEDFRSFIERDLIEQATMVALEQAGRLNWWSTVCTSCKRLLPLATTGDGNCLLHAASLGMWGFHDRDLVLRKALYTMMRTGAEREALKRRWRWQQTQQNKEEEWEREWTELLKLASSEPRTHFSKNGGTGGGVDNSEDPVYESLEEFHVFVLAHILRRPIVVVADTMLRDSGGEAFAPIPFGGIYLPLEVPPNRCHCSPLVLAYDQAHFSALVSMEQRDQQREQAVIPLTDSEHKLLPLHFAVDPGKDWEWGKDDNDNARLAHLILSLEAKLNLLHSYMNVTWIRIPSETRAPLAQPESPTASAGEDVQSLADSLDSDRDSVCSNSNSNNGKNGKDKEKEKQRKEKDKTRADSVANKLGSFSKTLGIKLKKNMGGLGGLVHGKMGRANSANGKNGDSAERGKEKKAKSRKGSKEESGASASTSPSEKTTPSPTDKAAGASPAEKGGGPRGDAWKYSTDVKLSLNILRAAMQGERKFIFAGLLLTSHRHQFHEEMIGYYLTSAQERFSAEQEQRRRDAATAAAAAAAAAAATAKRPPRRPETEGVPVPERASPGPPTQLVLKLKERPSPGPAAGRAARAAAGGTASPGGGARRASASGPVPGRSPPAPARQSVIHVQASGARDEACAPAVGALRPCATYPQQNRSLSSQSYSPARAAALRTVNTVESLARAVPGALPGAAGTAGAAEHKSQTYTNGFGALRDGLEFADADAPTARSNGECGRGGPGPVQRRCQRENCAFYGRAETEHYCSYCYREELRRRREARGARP
Procedure, shortened: as §1

[7] = target: T3, UniProt Q9P2H5
T3 sequence (whole entry): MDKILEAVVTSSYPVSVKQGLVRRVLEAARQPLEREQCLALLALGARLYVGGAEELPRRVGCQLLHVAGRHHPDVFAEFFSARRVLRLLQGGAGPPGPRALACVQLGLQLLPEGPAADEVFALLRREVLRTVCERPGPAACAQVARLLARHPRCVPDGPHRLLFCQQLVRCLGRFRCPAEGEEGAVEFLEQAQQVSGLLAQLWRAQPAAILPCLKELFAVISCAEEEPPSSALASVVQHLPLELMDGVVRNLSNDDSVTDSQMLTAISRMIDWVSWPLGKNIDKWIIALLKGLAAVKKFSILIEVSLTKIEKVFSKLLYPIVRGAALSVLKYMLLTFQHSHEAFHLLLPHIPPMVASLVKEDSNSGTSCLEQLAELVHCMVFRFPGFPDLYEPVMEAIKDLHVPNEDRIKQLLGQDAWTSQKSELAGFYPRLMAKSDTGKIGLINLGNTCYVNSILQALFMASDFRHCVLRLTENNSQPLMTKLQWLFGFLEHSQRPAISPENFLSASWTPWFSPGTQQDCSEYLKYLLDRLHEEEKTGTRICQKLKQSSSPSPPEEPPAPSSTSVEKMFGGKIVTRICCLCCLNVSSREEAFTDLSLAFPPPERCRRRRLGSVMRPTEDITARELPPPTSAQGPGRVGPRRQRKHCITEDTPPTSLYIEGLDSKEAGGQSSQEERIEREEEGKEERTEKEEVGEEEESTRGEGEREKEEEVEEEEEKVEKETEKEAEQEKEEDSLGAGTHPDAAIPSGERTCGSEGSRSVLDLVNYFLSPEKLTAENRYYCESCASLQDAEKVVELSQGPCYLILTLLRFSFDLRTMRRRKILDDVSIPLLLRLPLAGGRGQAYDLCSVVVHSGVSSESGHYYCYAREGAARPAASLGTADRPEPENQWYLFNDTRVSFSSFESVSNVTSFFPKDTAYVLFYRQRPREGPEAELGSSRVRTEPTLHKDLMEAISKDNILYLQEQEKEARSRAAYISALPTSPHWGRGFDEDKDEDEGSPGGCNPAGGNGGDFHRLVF
Procedure, shortened: as §1

[8] = target: T4, UniProt Q9UGI0
T4 sequence (whole entry): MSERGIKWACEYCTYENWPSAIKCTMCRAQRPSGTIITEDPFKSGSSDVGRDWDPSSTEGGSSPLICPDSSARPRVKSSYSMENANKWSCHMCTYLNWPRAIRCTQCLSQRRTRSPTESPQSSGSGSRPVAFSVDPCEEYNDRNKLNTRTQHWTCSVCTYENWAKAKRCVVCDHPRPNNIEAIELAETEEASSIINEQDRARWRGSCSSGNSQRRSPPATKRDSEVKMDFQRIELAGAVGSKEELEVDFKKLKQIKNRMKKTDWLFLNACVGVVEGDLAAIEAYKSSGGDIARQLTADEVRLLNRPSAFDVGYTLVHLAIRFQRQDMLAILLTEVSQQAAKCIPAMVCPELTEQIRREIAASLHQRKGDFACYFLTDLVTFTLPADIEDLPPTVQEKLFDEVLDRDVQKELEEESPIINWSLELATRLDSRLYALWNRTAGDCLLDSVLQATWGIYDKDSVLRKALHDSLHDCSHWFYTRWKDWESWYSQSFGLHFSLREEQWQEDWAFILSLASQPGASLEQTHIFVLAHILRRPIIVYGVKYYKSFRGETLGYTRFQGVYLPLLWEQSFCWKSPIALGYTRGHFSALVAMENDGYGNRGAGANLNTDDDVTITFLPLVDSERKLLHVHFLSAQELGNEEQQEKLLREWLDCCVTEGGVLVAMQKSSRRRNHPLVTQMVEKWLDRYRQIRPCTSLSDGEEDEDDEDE
Procedure, shortened: as §1

[9] = target: T5, YOD1 (UniProt Q5VVQ6)
T5 sequence (whole entry): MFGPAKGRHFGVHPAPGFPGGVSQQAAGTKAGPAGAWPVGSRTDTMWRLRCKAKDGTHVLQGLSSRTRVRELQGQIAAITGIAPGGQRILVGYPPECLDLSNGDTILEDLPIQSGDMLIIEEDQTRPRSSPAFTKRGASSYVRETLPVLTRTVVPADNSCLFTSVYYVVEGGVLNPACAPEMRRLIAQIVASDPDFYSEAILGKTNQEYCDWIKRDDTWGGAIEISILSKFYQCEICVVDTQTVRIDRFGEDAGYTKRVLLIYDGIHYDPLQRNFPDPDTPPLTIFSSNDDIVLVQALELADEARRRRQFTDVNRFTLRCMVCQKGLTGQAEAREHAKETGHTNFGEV
Procedure, shortened: as §1

Measured: log2 ratio of Biotin-Ahx-Ub-VS probe labelling

O=C(CCl)N1CCCC2CCCCC21 (centres undefined)
inactive: [1] -0.183 | [2] -0.107 | [3] -0.0343 | [4] 0.035 | [5] -0.0557 | [6] -0.126 | [7] -0.193 | [8] -0.134 | [9] 0.0864
